{
  "source": "PubChem BioAssay AID435003",
  "about": "(Sanford-Burnham Center for Chemical Genomics, 2010)",
  "note": "About 1,700 (0.52%) of roughly 330,000 compounds were called active. Cut-off read from the data, not from the text of the source: active = inhibition above about 50%; inactive = the rest. The entries come from a sample that favours actives as a whole.",
  "data": [
    {"experiment": "lowers stimulated NF-kB reporter luminescence – cell-based, uHTS, TCR NF-kB activation inhibitor project, primary screen (AID 435003)", "conditions": "at 4 µM, active compounds read high; NF-kB luciferase reporter unless noted", "values": [
      {"smiles": "CCCCCCCCCCCCn1ccc(=N)cc1", "inhibition": "94.2% (active)"},
      {"smiles": "CN1CCc2cc3c(cc2[C@H]1[C@@H]1OC(=O)c2c1ccc1c2OCO1)OCO3", "inhibition": "5.76% [Jurkat, PMA/ionomycin-induced NF-kB luciferase reporter] (inactive)"},
      {"smiles": "COc1ccc(N2C(=O)/C(=C/c3ccco3)C(=O)NC2=S)cc1", "inhibition": "1.64% (inactive)"},
      {"smiles": "CCOC(=O)C1(Cc2ccc(Cl)cc2)CCN(C(C)CCn2cccn2)CC1", "note": "(stereo not given)", "inhibition": "-3.65% (inactive)"},
      {"smiles": "O=C(NCC(c1cccnc1)N1CCN(c2ccccc2)CC1)Oc1ccccc1", "note": "(stereo not given)", "inhibition": "10.4% (inactive)"},
      {"smiles": "O=C(c1cc2nc(-c3ccccc3)cc(-c3ccccc3)n2n1)N1CCC2(CC1)OCCO2", "inhibition": "-2.97% (inactive)"},
      {"smiles": "CNC(=O)O/N=C(\\N)Cc1csc2ccc(Cl)cc12", "inhibition": "-0.793% (inactive)"},
      {"smiles": "C[C@]12CCC3C(CC[C@H]4C[C@@H](O)CC[C@]34C)C1CC[C@@H]2O", "note": "(stereo not given in full)", "inhibition": "10.7% (inactive)"},
      {"smiles": "C[C@]12CCC3C(CC[C@H]4C[C@@H](O)CC[C@]34C)C1C[C@@H](O)[C@H]2O", "note": "(stereo not given in full)", "inhibition": "-3.46% (inactive)"},
      {"smiles": "CN1CCN(/N=C/c2c[nH]c3ccccc23)CC1", "inhibition": "-15.1% (inactive)"},
      {"smiles": "Cc1cc2ccccn2c1C(C[N+](=O)[O-])c1c(F)cccc1Cl", "note": "(stereo not given)", "inhibition": "71.3% (active)"},
      {"smiles": "COC(=O)[C@@H]1C(OC(=O)c2ccccc2)CC2CCC1N2C", "note": "(stereo not given in full)", "inhibition": "-16.7% (inactive)"},
      {"smiles": "C[C@]12CC[C@H](O)C[C@H]1CC[C@@H]1C2CC[C@]2(C)[C@@H](C3=CC(=O)OC3)[C@@H](O)C[C@]12O", "note": "(stereo not given in full)", "inhibition": "79.5% [Jurkat, PMA/ionomycin-induced NF-kB luciferase reporter] (active)"},
      {"smiles": "Cc1nn(Cc2ccccc2Cl)c(Cl)c1C(=O)OC(C(=O)NC(N)=O)C(C)C", "note": "(stereo not given)", "inhibition": "11.3% (inactive)"},
      {"smiles": "CCOc1ccc(-c2cc(C)[n+](CCN(CC)CC)c(-c3ccc(OCC)cc3)c2)cc1", "inhibition": "72.8% (active)"},
      {"smiles": "Cc1cc(N2C(=O)C3CCCN3C2c2ccc(Cl)c(Cl)c2)no1", "note": "(stereo not given)", "inhibition": "-12.8% (inactive)"},
      {"smiles": "CCN(CC)P(=O)(Oc1cccc(C)c1)N(CC)CC", "inhibition": "4.24% (inactive)"},
      {"smiles": "c1ccc(C2NCc3ccccc3-n3cccc32)cc1", "note": "(stereo not given)", "inhibition": "10.4% (inactive)"},
      {"smiles": "O=C(CCNS(=O)(=O)c1ccccc1)Nc1ccc(Cl)cc1C(=O)c1ccccc1", "inhibition": "-5.78% (inactive)"},
      {"smiles": "COc1ccccc1C1=NCc2nnc(CSC)n2-c2ccc(Cl)cc21", "inhibition": "-5.97% (inactive)"}
    ]}
  ]
}
